Compound activity: PubChem BioAssay, National Center for Advancing Translational Sciences (NCATS)
This is a sample that favours compounds with a hit; in the whole collection about 11% have one here.
HPGD inh: qHTS Assay for Inhibitors of HPGD (15-Hydroxyprostaglandin Dehydrogenase); 15-hydroxyprostaglandin dehydrogenase [NAD(+)] (Homo sapiens), P15428; purified HPGD, NADH fluorescence kinetic, PGE2 substrate; Potency, µM, actives largely listed as inhibitors; 150,000 tested, 4.3% active; AID 894, 2007
Target sequence (P15428 whole entry, looked up): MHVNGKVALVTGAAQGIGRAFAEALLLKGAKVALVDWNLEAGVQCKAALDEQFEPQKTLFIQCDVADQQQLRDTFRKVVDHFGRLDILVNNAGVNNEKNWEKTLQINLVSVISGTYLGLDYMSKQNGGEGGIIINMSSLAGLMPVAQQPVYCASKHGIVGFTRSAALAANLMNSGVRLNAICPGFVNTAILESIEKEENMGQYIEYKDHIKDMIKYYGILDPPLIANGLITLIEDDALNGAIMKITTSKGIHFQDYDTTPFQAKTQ
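20 nM HPGD preincubated 15 min at room temperature with compound in 50 mM Tris-HCl pH 8, 0.01% Tween 20. Started with 1 mM NAD+ and 30 uM prostaglandin E2; NADH fluorescence (360/450 nm) read 5 times over 30-s intervals, last minus first.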
IMPase Li inh: qHTS Assay for Identifying the Cell-Membrane Permeable IMPase Inhibitors: Potentiation with Lithium | CHO-M1 cells, IP1 TR-FRET (IP-One), carbachol + lithium | Potency, µM (doses to about 59.4 µM), hits mostly inhibitors | 210,000 tested, 0.35% active; active = well fitted inhibition curve with a large enough effect; inconclusive = small, poorly fitted or top-dose-only effect; inactive = no such curve, though single readings can be large or run the other way;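 also: IP1 builds up when IMPase is blocked and the TR-FRET signal falls; nearly all actives have a fitted effect of over 50% in size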
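CHO cells stably expressing M1 receptor (2000/well, cultured 16–30 h) treated 30 min at 37C with compound plus low lithium. Cytosolic IP1 by TR-FRET (665/620 ratio and 620 channel) after 10 min lysis; AC50 by Hill fit.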
PNC assembly inh: High Content Assay for Compounds that inhibit the Assembly of the Perinucleolar Compartment; PC3M PTB-GFP, PNC prevalence imaging, 16 h; stronger effect = lower value; activity change (PNC), negative = inhibition, % at 10 µM; 140,000 tested, 3.1% active; AID 2417, 2010;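 active = readout at or below -70, meaning at least 70% loss of cells showing the perinucleolar compartment, a nuclear body marking cancer cells; inconclusive = readout between -30 and a set limit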
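Read-out is percentage of cells bearing a perinucleolar compartment, from automated 20x imaging of fixed, Hoechst-stained PC3M PTB-GFP cells. Cells were seeded 4 h, then exposed 16 h to compound (23 nl of library stock) in duplicate plates.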
IMPase inh: qHTS Assay for Identifying the Cell-Membrane Permeable IMPase Inhibitors; CHO-M1 cells, IP1 accumulation, HTRF TR-FRET ratio; inhibition (IP1 accumulation), % at 46.1 µM; 120,000 tested, under 10 active; AID 901, 2007; active = well fitted curve in the direction sought with a large enough effect in the signal ratio, not every such curve was filed as active; inconclusive = small, poorly fitted or top-dose-only effect, or a change in a side signal; inactive = no such curve, though single readings can be large or run the other way; the % refers to the signal ratio;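 also: cells stimulated with carbachol in lithium chloride buffer; higher means more IMPase inhibition seen as more IP1 and lower FRET ratio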
Target sequence (P97697 whole entry, looked up): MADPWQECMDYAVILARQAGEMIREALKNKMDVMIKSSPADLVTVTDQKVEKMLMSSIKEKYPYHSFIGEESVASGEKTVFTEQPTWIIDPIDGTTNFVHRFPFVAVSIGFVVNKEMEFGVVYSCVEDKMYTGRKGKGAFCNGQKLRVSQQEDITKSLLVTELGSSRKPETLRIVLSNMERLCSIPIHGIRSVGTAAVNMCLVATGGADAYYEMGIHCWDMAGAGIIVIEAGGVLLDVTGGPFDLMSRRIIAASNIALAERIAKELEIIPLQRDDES
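Cellular IMPase inhibition is scored as a rise in cytosolic IP1, detected by competitive TR-FRET between d2-labelled IP1 and a europium anti-IP1 antibody. M1-expressing CHO cells were stimulated with carbachol for 30 min at 37C, with lithium (50 mM LiCl) present in the buffer.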
ALDH1A1 inh: qHTS Assay for Inhibitors of Aldehyde Dehydrogenase 1 (ALDH1A1) | AID 1030, 2008 | Purified ALDH1A1, NADH fluorescence, propionaldehyde substrate | Aldehyde dehydrogenase 1A1 (Homo sapiens), P00352 | 220,000 tested, 7.3% active | Potency, µM (doses to about 75.3 µM), most hits filed as inhibitors
Of the large screens only hits and unclear results are named; the others gave an inactive call. Unless noted, calls follow the shape of the dose curve; as a rule, active = well fitted inhibition curve with a large enough effect (not every such curve was filed as active); inconclusive = small, poorly fitted or top-dose-only effect, or another doubt; inactive = no such curve, though single readings can be large or run the other way.

O=C(CN(C1CCCCC1)S(=O)(=O)c1ccc(Cl)cc1)NCc1ccncc1	PNC assembly inh -100
CCOC(=O)C1=C(O)c2ccccc2C(=O)/C1=C\c1ccc(C)cc1	HPGD inh 14µM, PNC assembly inh inconclusive, ALDH1A1 inh 7.9µM (no result: IMPase inh)
N#Cc1cn(-c2ccccc2)nc1C(=O)c1ccccc1	none
O=c1c(Cl)nc2cc(Cl)ccc2n1CCNc1ncc(C(F)(F)F)cc1Cl	none
Oc1ccc(/C=N/NC2=NCCCCC2)cc1	HPGD inh inconclusive, ALDH1A1 inh 18µM
CCC(=O)c1ccc(OCC(O)Cn2c(C)nc3ccccc32)cc1 (configuration not stated)	PNC assembly inh -121
COc1ccc(-c2cc3ncc(C(C)=O)c(C)n3n2)cc1	ALDH1A1 inh inconclusive (no result: HPGD inh, PNC assembly inh, IMPase inh)
Nc1ccc(C(=O)OCC(=O)Nc2ccc([N+](=O)[O-])cc2C(F)(F)F)cc1	none
COc1ccc(CCNC[C@H](O)c2ccc(O)cc2)cc1OC	none (no result: HPGD inh, IMPase Li inh, PNC assembly inh, ALDH1A1 inh)
COc1cccc(C(c2c(C)[nH]n(-c3ccccc3)c2=O)c2c(C)[nH]n(-c3ccccc3)c2=O)c1O	none
S=C1NC[C@H](c2ccccc2)N1CC1CCCCC1	none (no result: HPGD inh, PNC assembly inh, IMPase inh)
CCN(CCC(=O)Nc1cc([N+](=O)[O-])ccc1OC)Cc1ccccc1	ALDH1A1 inh inconclusive (no result: IMPase inh)
NNc1cc([N+](=O)[O-])cc2c1C(=O)N(Cc1ccccc1)S2=O (configuration not stated)	ALDH1A1 inh 14µM (no result: HPGD inh, PNC assembly inh, IMPase inh)
CN1C(=O)CC(Sc2ccccc2C(=O)O)C1=O (configuration not stated)	none
CC(=O)OC[C@@]12C(=O)[C@@H](O)[C@@H](C)[C@]3(C[C@@H](c4ccoc4)O[C@@H]3OC(C)=O)[C@H]1CCC[C@]21CO1	none (no result: PNC assembly inh, IMPase inh)
CCCC(C(=O)NCc1ccccc1)N(C(=O)Cn1nnc(-c2cccs2)n1)c1ccc2c(c1)OCCO2 (configuration not stated)	PNC assembly inh inconclusive
O=C(Nc1cccc(O)c1)c1ccc(Br)cc1	PNC assembly inh -127.9
Cn1c(N)c(C(=O)NCc2ccccc2Cl)sc1=S	ALDH1A1 inh inconclusive
COc1ccc(C2C(C(=O)O)CC(=O)N2c2ccc(OC)cc2)cc1 (configuration not stated)	none
COc1ccc(NC(=O)c2cccc(S(=O)(=O)N3CCc4ccccc43)c2)cn1	ALDH1A1 inh 3.2µM (no result: HPGD inh, PNC assembly inh, IMPase inh)
Cc1ccc(S(=O)(=O)/N=S(/c2ccccc2)C(C)C)cc1 (configuration not stated)	ALDH1A1 inh 19µM (no result: HPGD inh, IMPase Li inh, PNC assembly inh, IMPase inh)
CCn1c(SCC(=O)N/N=C(\C)c2ccncc2)nnc1-c1ccc(C)cc1	ALDH1A1 inh 20µM (no result: HPGD inh, IMPase Li inh, PNC assembly inh, IMPase inh)
CCCn1c(-c2ccc(F)cc2)nc2c(NCCN3CCCCC3)nc(C)nc21	HPGD inh inconclusive, ALDH1A1 inh inconclusive (no result: PNC assembly inh, IMPase inh)
CCOc1cccc(CNc2ccc(O)cc2)c1OCc1ccccc1Cl	ALDH1A1 inh inconclusive
Cc1ccc(S(=O)(=O)N(c2nc(N(C)C)nc(N(C)C)n2)n2cnnc2)cc1	IMPase inh inconclusive, ALDH1A1 inh 5µM
CCCCCN1C(C)=CC(=C(C#N)C#N)C=C1C	ALDH1A1 inh inconclusive (no result: HPGD inh, PNC assembly inh, IMPase inh)
COCCn1c(=S)[nH]c2cc(C(=O)N3CCN(c4ccc(F)cc4)CC3)ccc2c1=O	PNC assembly inh inconclusive, ALDH1A1 inh inconclusive (no result: HPGD inh, IMPase Li inh)
COc1ccc(-n2c(CCC(=O)O)ccc2-c2ccccc2)c(OC)c1	none (no result: HPGD inh, IMPase Li inh, PNC assembly inh, ALDH1A1 inh)
COc1ccc2[nH]cc(CC(N)C(=O)O)c2c1 (configuration not stated)	none (no result: PNC assembly inh)
CC(C)(C)n1ncc2c(=O)n(CC(=O)Nc3ccc(Cl)cc3)cnc21	PNC assembly inh inconclusive
Cn1c(-c2ccc(C=O)s2)nc2c3ccccc3c3ccccc3c21	HPGD inh inconclusive, IMPase Li inh 12.6µM
CCOc1ccc2c(c1)sc1nc(=O)n(-c3ccc(Cl)c(Cl)c3)c(=O)n12	none (no result: HPGD inh, IMPase Li inh, PNC assembly inh, ALDH1A1 inh)
CNCC[C@H](Oc1ccccc1C)c1ccccc1	none (no result: HPGD inh, IMPase Li inh, PNC assembly inh, ALDH1A1 inh)
CCOc1ccccc1C(C(=O)NC1CCCC1)N(Cc1ccco1)C(=O)CNC(=O)c1ccco1 (configuration not stated)	ALDH1A1 inh 1.78µM
COc1ccc(NC(=O)N2CCCC3(CCN(S(C)(=O)=O)CC3)C2)cc1	none (no result: PNC assembly inh, IMPase inh)
CN1CCN(c2cc(-c3ccccc3)nc3cc(-c4ccc(F)cc4)nn23)CC1	HPGD inh inconclusive, ALDH1A1 inh inconclusive
Cn1c(=O)c(-c2cccc(Cl)c2)nc2cncnc21	none (no result: PNC assembly inh, IMPase inh)
Cc1cccc(NC(=O)c2sc3nc4c(c(-c5cccs5)c3c2N)CN(C)CC4)c1	ALDH1A1 inh 14µM
CCOC(=O)c1ccc(NC(=O)C(Cc2ccccc2)NS(=O)(=O)c2ccc(Br)s2)cc1 (configuration not stated)	none (no result: HPGD inh, IMPase Li inh, PNC assembly inh, ALDH1A1 inh)
O=C(NNS(=O)(=O)c1ccccc1)c1cnn(-c2ccccc2)c1-n1cccc1	none
O=Cc1cnc(N2CCN(Cc3ccccc3)CC2)s1	ALDH1A1 inh 0.79µM (no result: HPGD inh, PNC assembly inh, IMPase inh)
Cn1c2c(c(=O)n(C)c1=O)C(C(F)(F)F)(C(F)(F)F)N=C(C1CCCCC1)N2	PNC assembly inh -93 (no result: IMPase inh)
C=CCNC(=S)N1CCN(Cc2ccccc2)CC1	ALDH1A1 inh 14µM (no result: HPGD inh, PNC assembly inh, IMPase inh)
CCCCOc1cc(C[C@@H]2CNC(=O)N2)ccc1OC	none (no result: PNC assembly inh)
C=CCN1c2ccccc2[C@]23C[C@@H](C(=O)OC)N(S(=O)(=O)c4ccc(C(F)(F)F)cc4)C2=NC(C(=O)OC)=C(C(=O)OC)[C@H]13	none (no result: PNC assembly inh, IMPase inh)
c1ccc(N2CCN(c3cnc4ccccc4n3)CC2)cc1	HPGD inh 22µM, ALDH1A1 inh inconclusive
